Source: PubChem (Broad Institute)
IDE exosite FP: insulin-degrading enzyme (human) exo-site inhibition; z-score at 20 µM; purified IDE, FL-6b probe fluorescence polarization; stronger effect = lower value; P14735; hit rate 6.3% among 17,000; AID 1259349;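 active = z-score of -3 or lower, meaning strong loss of probe binding signal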;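 also: His-tagged human IDE residues 42-1019 made in E. coli with 30 nM FL-6b probe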
An asterisk follows results filed as active; ! = a repeat was not active. The sample as a whole holds a higher share of hits than the screen did.

SMILES	IDE exosite FP
COc1ccc(-c2ccc([C@@H]3[C@H]4CN(C(=O)C5CCOCC5)CC(=O)N4[C@H]3CO)cc2)cc1	-1.5
O=C(CC1CC1)N1CC(=O)N2[C@H](C1)[C@@H](c1ccc(-c3ccccc3)cc1)[C@@H]2CO	-8.9*
N#C[C@H]1[C@H](c2ccccc2C2=CCCC2)[C@@H](CO)N1C(=O)C1CC1	1.4
O=C(NC1CCCC1)N1CC(=O)N2[C@H](C1)[C@@H](c1ccc(/C=C/c3ccccc3)cc1)[C@@H]2CO	0.84
COc1ccc(-c2ccc([C@H]3[C@@H](CO)N(C(=O)C4CCC4)[C@H]3C#N)cc2)cc1	2.7
c1cncc(-c2ccc(C3[C@H]4CNC[C@@H]3N4Cc3ccc4c(c3)OCO4)cc2)c1 (stereo not given in full)	3.9
COCC(=O)N1CCCCN2[C@H](C1)[C@H](c1ccc(-c3ccc(OC)cc3)cc1)[C@@H]2CO	-0.9
COCC(=O)N1CC(=O)N2[C@H](C1)[C@H](c1ccc(-c3ccccc3F)cc1)[C@@H]2CO	0.35
OC[C@@H]1[C@H](c2ccc(-c3ccccc3F)cc2)[C@@H]2CN(Cc3ccncc3)CCCCN12	-0.44
Cc1noc(C)c1NC(=O)N[C@H]1C=C[C@H](CC(=O)Nc2ccc(-c3ccccc3)cc2)O[C@@H]1CO	-1.2
C[C@@H]1CCCn2cc(nn2)COCCNC1=O	0.49
CN(C)CC(=O)N1CCCCN2[C@H](C1)[C@@H](c1ccc(-c3cccc(C(=O)N(C)C)c3)cc1)[C@@H]2CO	4.5
Cc1cccc(-c2ccc([C@H]3[C@H]4CN(Cc5cncnc5)CCCCN4[C@H]3CO)cc2)c1	-6*
CC(C)(O)C#Cc1ccc([C@H]2[C@@H](CO)N3CCCCN(S(C)(=O)=O)C[C@H]23)cc1	0.27
O=C(c1ccncc1)N1CC(=O)N2[C@H](C1)[C@@H](c1ccc(-c3ccccc3F)cc1)[C@@H]2CO	-7.4*
O=C(NC1CCCCC1)N1CC(=O)N2[C@H](CO)[C@H](c3ccc(/C=C/c4ccccc4)cc3)[C@@H]2C1	-10*
COc1ccc(-c2ccc([C@@H]3[C@H]4CN(C(=O)NC(C)C)CCCCN4[C@H]3CO)cc2)cc1	-6.6*
Cc1cccc(-c2ccc([C@@H]3[C@@H](CO)N4CCCCN(S(=O)(=O)c5cn(C)cn5)C[C@@H]34)cc2)c1	-18*
CC(C)CC#Cc1ccc([C@H]2[C@@H](CO)N3CCCCN(C(=O)c4ccc5c(c4)OCO5)C[C@H]23)cc1	4.2
COc1ccccc1-c1cnc2c(c1)C(=O)N([C@H](C)CO)C[C@@H](C)[C@H](CN(C)C(=O)CC1CC1)O2	-1.2
O=C(C[C@H]1C[C@@H]2c3cc(NC(=O)c4ccc5c(c4)OCO5)ccc3O[C@@H]2[C@@H](CO)O1)NCc1ccc(Oc2ccccc2)cc1	-0.72
O=C(C[C@H]1CC[C@H]2[C@@H](COC[C@@H](O)CN2C(=O)c2ccccc2F)O1)NCc1ccc(Cl)c(Cl)c1	-1.5
O=C(C1CCCCC1)N1[C@@H](CO)[C@@H]2c3ccccc3N(S(=O)(=O)c3ccccc3)C[C@@H]21	-1.1
Cc1noc(C)c1NC(=O)N1C[C@H](O)COC[C@@H]2O[C@H](CC(=O)N[C@@H]3CCN(Cc4ccccc4)C3)CC[C@H]21	-0.083
COc1ccc(S(=O)(=O)N2C[C@H](O)COC[C@@H]3O[C@H](CC(=O)N[C@@H]4CCN(Cc5ccccc5)C4)CC[C@H]32)cc1	0.32
SMILES	IDE exosite FP
COc1ccccc1C#Cc1ccc([C@@H]2[C@@H](CO)N3CCCCN(CCC(F)(F)F)C[C@@H]23)cc1	-5.6*
CC(C)(O)C#Cc1ccc([C@H]2[C@H](CO)N3CCCCN(C(=O)c4cccnc4)C[C@@H]23)cc1	3.7
O=C(c1cccc(F)c1)N1CC(=O)N2[C@@H](CO)[C@@H](c3ccc(-c4cccnc4)cc3)[C@@H]2C1	3.3
COc1ccc(C#Cc2ccc([C@@H]3[C@@H](CO)N4C(=O)CN(C(=O)c5cccnc5)C[C@@H]34)cc2)cc1	2.1
CN1CCN(C(=O)C[C@@H]2CC[C@@H]3[C@H](COC[C@@H](O)CN3C(=O)c3ccccc3F)O2)CC1	-0.22
O=C(c1cccc(F)c1)N1CC(=O)N2[C@@H](CO)[C@@H](c3ccc(-c4ccccc4F)cc3)[C@@H]2C1	-1.1
Cc1cccc(-c2ccc([C@H]3[C@@H](CO)N4C(=O)CN(C(=O)c5ccccc5)C[C@@H]34)cc2)c1	-2.5
CCCC#Cc1ccc([C@@H]2[C@@H](CO)N3C(=O)CN(C(=O)c4cccc(F)c4)C[C@@H]23)cc1	0.51
COc1ccc(S(=O)(=O)N2C[C@H](O)COC[C@@H]3O[C@@H](CC(=O)N[C@@H]4CCN(Cc5ccccc5)C4)CC[C@H]32)cc1	-1.6
COCC(=O)N1CC(=O)N2[C@@H](CO)[C@@H](c3ccc(C#CC4CCCCC4)cc3)[C@@H]2C1	1.7
COc1cccc(-c2ccc([C@@H]3[C@@H](CO)N4CCCCN(S(=O)(=O)c5cn(C)cn5)C[C@@H]34)cc2)c1	-14*
OC[C@@H]1[C@@H](c2ccc(/C=C/c3ccccc3)cc2)[C@@H]2CN(Cc3cncnc3)CCCCN12	-7.9*
O=C(NC1CCCC1)N1CCCCN2[C@H](C1)[C@H](c1ccc(-c3ccncc3)cc1)[C@@H]2CO	2.9
CCCC#Cc1ccc([C@H]2[C@H](CO)N3CCCCN(Cc4cncnc4)C[C@@H]23)cc1	2.3
COc1ccccc1-c1ccc([C@H]2[C@@H](CO)N3CCCCN(C(=O)c4cccnc4)C[C@@H]23)cc1	0.24
C[C@H](CO)N1C[C@H](C)[C@H](CN(C)S(=O)(=O)c2ccccc2F)Oc2ncc(/C=C/c3ccccc3)cc2C1=O	-1.7
COCC(=O)N1CC(=O)N2[C@@H](CO)[C@H](c3ccc(C#CC(C)C)cc3)[C@@H]2C1	3.6
O=C(Nc1ccccc1F)N1CCCCN2[C@H](C1)[C@H](c1ccc(C#Cc3ccccc3)cc1)[C@@H]2CO	-2.1
Cc1cccc(-c2ccc([C@H]3[C@H](CO)N4CCCCN(C(=O)NC(C)C)C[C@@H]34)cc2)c1	-14*
O=C(C[C@H]1CC[C@@H]2[C@H](COC[C@H](O)CN2Cc2ccc(F)cc2)O1)NCCc1ccccc1	-1.4
CN(C)CC(=O)N1C[C@@H]2N[C@H](C1)C2c1ccc(/C=C/c2ccccc2)cc1 (stereo not given in full)	-5.6*!
COc1cccc(S(=O)(=O)Nc2ccc3c(c2)C(=O)N(C)[C@H]2CC[C@H](CC(=O)NCC4CCCCC4)O[C@@H]2CO3)c1	-0.74
O=C(Nc1ccccc1)N1CC(=O)N2[C@H](CO)[C@@H](c3ccc(-c4ccc(F)cc4)cc3)[C@@H]2C1	2.1
COc1ccc(-c2ccc([C@@H]3[C@@H](CO)N4C(=O)CN(C(=O)c5cccnc5)C[C@H]34)cc2)cc1	0.58
Cc1ccccc1-c1ccc(C2[C@@H]3CN(C(=O)Cc4ccncc4)C[C@H]2N3)cc1 (stereo not given in full)	-9*!
Cc1noc(C)c1S(=O)(=O)Nc1ccc2c(c1)CC(=O)N([C@H](C)CO)C[C@@H](C)[C@H](CN(C)Cc1ccc(Oc3ccccc3)cc1)O2	-1.1
COc1ccc(C#Cc2ccc([C@@H]3[C@H]4CN(C(=O)C5CCOCC5)CC(=O)N4[C@H]3CO)cc2)cc1	3.4
O=C(c1ccc(F)cc1)N1CC(=O)N2[C@H](C1)[C@@H](c1ccc(C#CC3CCCCC3)cc1)[C@@H]2CO	2.3
C[C@@H]1CN([C@H](C)CO)C(=O)c2ccccc2-c2ccccc2CO[C@@H]1CN(C)Cc1cccc2c1OCCCO2	-0.15
N#C[C@H]1[C@@H](c2ccc(C#Cc3ccc(F)cc3)cc2)[C@H](CO)N1C(=O)C1CCCC1	5.4
